Measurements as given in PMC8384837, “Expanding the binding specificity for RNA recognition by a PUF domain”.

What was measured:
Assay in all cases: yeast three-hybrid, YBZ-1, SC-Leu-His + 0.5 mM 3-AT, 4 days
Settings in all cases: tags: N-Gal4 AD-HA kept; label: inside an RPR1-promoter hybrid RNA with tandem MS2 sites; ssRNA
[1] = target: PUM1 PUF domain R3-YWF (Homo sapiens, UniProt Q14671 828-1176, C935Y;R936W;Q939F)
How it was run: (§1)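 The interaction score is the log change in how often each variant appears, from input to selection. Frequencies came from PCR-amplified, Illumina-sequenced repeat regions of Pumilio-1 PUF domain libraries grown in strain YBZ-1 (LexA–MS2 coat fusion, HIS3 reporter) alongside matching RNA elements. Input plates were SC-Leu and selection plates were SC-Leu-His + 0.5 mM 3-AT, each for four days, and the log2 calculation used a pseudocount of 1 where a variant was absent.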

[2] = target: PUM1 PUF domain R3-SQQ (Homo sapiens, UniProt Q14671 828-1176, C935S;R936Q)
How it was run: as §1

[3] = target: PUM1 PUF domain R5-RCL (Homo sapiens, UniProt Q14671 828-1176, C1007R;R1008C;Q1011L)
How it was run: as §1

[4] = target: PUM1 PUF domain R5-RGE (Homo sapiens, UniProt Q14671 828-1176, C1007R;R1008G;Q1011E)
How it was run: as §1

[5] = target: PUM1 PUF domain R7-QSG (Homo sapiens, UniProt Q14671 828-1176, S1079Q;N1080S;E1083G)
How it was run: as §1

[6] = target: PUM1 PUF domain R7-KPL (Homo sapiens, UniProt Q14671 828-1176, S1079K;N1080P;E1083L)
How it was run: as §1

[7] = target: PUM1 PUF domain R8-HFN (Homo sapiens, UniProt Q14671 828-1176, N1122H;Y1123F;Q1126N)
How it was run: as §1

[8] = target: PUM1 PUF domain R2-RKC (Homo sapiens, UniProt Q14671 828-1176, N899R;Y900K;Q903C)
How it was run: as §1

[9] = target: PUM1 PUF domain R1-TGR (Homo sapiens, UniProt Q14671 828-1176, S863T;R864G;Q867R)
How it was run: as §1

PUM1 PUF domain R1-TGR, sequence (Q14671 828-1176 S863T/R864G/Q867R): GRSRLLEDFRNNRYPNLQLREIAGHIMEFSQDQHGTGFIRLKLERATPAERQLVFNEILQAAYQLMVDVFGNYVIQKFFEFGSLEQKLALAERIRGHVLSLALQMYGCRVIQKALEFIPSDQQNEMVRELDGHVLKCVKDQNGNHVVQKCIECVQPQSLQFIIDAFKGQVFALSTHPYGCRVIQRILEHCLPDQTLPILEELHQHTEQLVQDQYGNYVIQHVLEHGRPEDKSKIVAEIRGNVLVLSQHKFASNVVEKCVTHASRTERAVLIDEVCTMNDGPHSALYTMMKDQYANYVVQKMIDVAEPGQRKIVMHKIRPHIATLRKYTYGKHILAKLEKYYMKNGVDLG
PUM1 PUF domain R5-RGE, sequence (Q14671 828-1176 C1007R/R1008G/Q1011E): as the sequence (Q14671 828-1176 S863T/R864G/Q867R) above, with T36S, G37R, R40Q, C180R, R181G, Q184E counted along it
PUM1 PUF domain R5-RCL, sequence (Q14671 828-1176 C1007R/R1008C/Q1011L): as the sequence (Q14671 828-1176 S863T/R864G/Q867R) above, with T36S, G37R, R40Q, C180R, R181C, Q184L counted along it
PUM1 PUF domain R3-YWF, sequence (Q14671 828-1176 C935Y/R936W/Q939F): as the sequence (Q14671 828-1176 S863T/R864G/Q867R) above, with T36S, G37R, R40Q, C108Y, R109W, Q112F counted along it
PUM1 PUF domain R7-QSG, sequence (Q14671 828-1176 S1079Q/N1080S/E1083G): as the sequence (Q14671 828-1176 S863T/R864G/Q867R) above, with T36S, G37R, R40Q, S252Q, N253S, E256G counted along it
PUM1 PUF domain R8-HFN, sequence (Q14671 828-1176 N1122H/Y1123F/Q1126N): as the sequence (Q14671 828-1176 S863T/R864G/Q867R) above, with T36S, G37R, R40Q, N295H, Y296F, Q299N counted along it
PUM1 PUF domain R3-SQQ, sequence (Q14671 828-1176 C935S/R936Q): as the sequence (Q14671 828-1176 S863T/R864G/Q867R) above, with T36S, G37R, R40Q, C108S, R109Q counted along it
PUM1 PUF domain R2-RKC, sequence (Q14671 828-1176 N899R/Y900K/Q903C): as the sequence (Q14671 828-1176 S863T/R864G/Q867R) above, with T36S, G37R, R40Q, N72R, Y73K, Q76C counted along it
PUM1 PUF domain R7-KPL, sequence (Q14671 828-1176 S1079K/N1080P/E1083L): as the sequence (Q14671 828-1176 S863T/R864G/Q867R) above, with T36S, G37R, R40Q, S252K, N253P, E256L counted along it

Sequence: GGCUAGAACUAGUGGAUCCCCCGGCGCCCGGCGGCUCGAGCCCGGGUAAGUGUAAGUAGUCUGCAUGCCGCCGGGCGCCAUGCCUGCAGGUCGACUCUAGAAAACAUG
- binding signal [1]: 3.54 log2 enrichment (interaction score)

Sequence: GGCUAGAACUAGUGGAUCCCCCGGCGCCCGGCGGCUCGAGCCCGGGUAAGUGUAAAUAGUCUGCAUGCCGCCGGGCGCCAUGCCUGCAGGUCGACUCUAGAAAACAUG
- binding signal [2]: 2.27 log2 enrichment (interaction score)

Sequence: GGCUAGAACUAGUGGAUCCCCCGGCGCCCGGCGGCUCGAGCCCGGGUAAGUGUCAAUAGUCUGCAUGCCGCCGGGCGCCAUGCCUGCAGGUCGACUCUAGAAAACAUG
- binding signal [3]: 1.64 log2 enrichment (interaction score)
- binding signal [4]: 2.34 log2 enrichment (interaction score)

Sequence: GGCUAGAACUAGUGGAUCCCCCGGCGCCCGGCGGCUCGAGCCCGGGUAAGUGUUAAUAGUCUGCAUGCCGCCGGGCGCCAUGCCUGCAGGUCGACUCUAGAAAACAUG
- binding signal [3]: 2.91 log2 enrichment (interaction score)
- binding signal [4]: 0.96 log2 enrichment (interaction score)

Sequence: GGCUAGAACUAGUGGAUCCCCCGGCGCCCGGCGGCUCGAGCCCGGGUAAGUUUAAAUAGUCUGCAUGCCGCCGGGCGCCAUGCCUGCAGGUCGACUCUAGAAAACAUG
- binding signal [5]: 2.85 log2 enrichment (interaction score)

Sequence: GGCUAGAACUAGUGGAUCCCCCGGCGCCCGGCGGCUCGAGCCCGGGUAAGUCUAAAUAGUCUGCAUGCCGCCGGGCGCCAUGCCUGCAGGUCGACUCUAGAAAACAUG
- binding signal [6]: 2.86 log2 enrichment (interaction score)

Sequence: GGCUAGAACUAGUGGAUCCCCCGGCGCCCGGCGGCUCGAGCCCGGGUAAGCGUAAAUAGUCUGCAUGCCGCCGGGCGCCAUGCCUGCAGGUCGACUCUAGAAAACAUG
- binding signal [7]: 3.57 log2 enrichment (interaction score)

Sequence: GGCUAGAACUAGUGGAUCCCCCGGCGCCCGGCGGCUCGAGCCCGGGUAAGUGUAAAGAGUCUGCAUGCCGCCGGGCGCCAUGCCUGCAGGUCGACUCUAGAAAACAUG
- binding signal [8]: 5.3 log2 enrichment (interaction score)

Sequence: GGCUAGAACUAGUGGAUCCCCCGGCGCCCGGCGGCUCGAGCCCGGGUAAGUGUAAAUUGUCUGCAUGCCGCCGGGCGCCAUGCCUGCAGGUCGACUCUAGAAAACAUG
- binding signal [9]: 0.64 log2 enrichment (interaction score)

Sequence: GGCUAGAACUAGUGGAUCCCCCGGCGCCCGGCGGCUCGAGCCCGGGUAAGUGUAAAUCGUCUGCAUGCCGCCGGGCGCCAUGCCUGCAGGUCGACUCUAGAAAACAUG
- binding signal [9]: 2.65 log2 enrichment (interaction score)
